Molecules are shown by their SMILES. In all, about 420,000 compounds went through this assay and about 50,000 (12%) were called active. Roughly 26% stayed inconclusive and do not appear here. The entries come from a sample that favours actives as a whole. A call without a number means that no potency is given here. A number with no mark means an inactive call. Calls follow the shape of the dose curve; as a rule, active = well fitted inhibition curve with a large enough effect; inconclusive = small, poorly fitted or top-dose-only effect; inactive = flat fitted curve, though single readings scatter.
Potency is read from the fitted curve at half-maximal effect.

This assay can be described thus: qHTS for Inhibitors of human tyrosyl-DNA phosphodiesterase 1 (TDP1): qHTS in cells in presence of CPT. Also: nearly all actives have a fitted effect of over 55% in size. The settings on record: chicken DT40 Tdp1-/-;hTDP1 cells + 20 nM CPT, ATP luminescence, 48 h; series mostly up to 46.2 µM. An excerpt:
Human tyrosyl-DNA phosphodiesterase 1 (TDP1) is a novel repair gene, and we propose to use it as a new target for anticancer drug development. TDP1 is not an essential protein, but under treatment with topoisomerase I poison (camptothecin: CPT), TDP1 works as a critical factor for cell survival. To directly identify novel TDP1 inhibitors active in a cellular environment, we have knocked-out the Tdp1 gene in chicken DT40 cells (Tdp1-/-) and generated a complemented counterpart cells that contains a stable transfection of the human TDP1 gene (Tdp1-/-;hTDP1 cells). For the primary screen, Tdp1-/-;hTDP1 cells will be exposed to small molecules in the presence or absence of CPT, and their growth kinetics will be evaluated after 48 hours by measuring ATP activity. […] The hit compounds will then be evaluated in the presence or absence of CPT using Tdp1-/- cells. […] In tertiary assays, biochemical gel-based assays will be used to assess whether the hit compounds specifically target TDP1. To this end, we have screened this cell line against the MLSMR in two primary screens. In one screen we add CPT and in the other we screen in the absence of CPT; this AID represents the screen where CPT was present. NIH Chemical Genomics Center [NCGC] NIH Molecular Libraries Probe Centers Network [MLPCN] MLPCN Grant: MH095538 Assay Submitter (PI): Yves Pommier, NCI
DT40-hTDP1 cells with 20 nM Camptothecin (add 20 microL of 1 mM CPT stock in 1 L of cell culture medium) were dispensed at 400 cells/5microL/well in tissue culture treated 1536-well white wall/solid bottom assay plates (Greiner Bio-One North America, NC, U.S.A.) using a Multidrop Combi 8 channel dispenser (Thermo Fisher, Waltham, MA, USA). 23 nL compounds and controls were transferred using the pin tool (Kalypsys, San Diego, CA, USA) to the assay plates. The assay plates were then incubated at 37 masculineC for a minimum 48 hr. Three microL of Cell Titer Glo solution was added to the plates and incubated at RT in dark for 30 min. Luminescence was read using ViewLux (Perkin Elmer) with 1 sec exposure slow speed, high gain and 2x binning.
(In general: In qHTS, concentration-response curves come from the screen itself.)
On to `CCOC(=O)c1ccc(NC(=O)c2c(NCc3cccs3)sc3c2CCCC3)cc1`, for which the Potency was 16.4 µM (active). As for `Cc1cccc(NC(=O)Cn2c(C(F)(F)F)nc3ccccc32)c1C`, the Potency result is “inactive”. Regarding `COc1ccc(NC(=O)N(C)C[C@H]2Oc3ncc(C#C[C@@H](C)O)cc3C(=O)N([C@H](C)CO)C[C@H]2C)cc1`, the Potency result was “inactive”. Take `Cc1cccc(N2CCN(C(=O)/C=C/c3ccco3)CC2)c1C`: the Potency was 16.4 µM (active).

For `COc1cccc(C(=O)Nc2c3c(nn2-c2cccc(C)c2C)CS(=O)(=O)C3)c1OC`, the Potency was 35.5 µM (active). Regarding `CC(C)CNC(=S)NNC(=O)c1ccccc1OC(F)F`, the Potency entry is “inactive”. For the compound `CN(CCOc1ccccc1)C(=O)c1cc(COc2c(F)cccc2F)on1`, the Potency result was “inactive”.

Consider `CCOC(=O)C1CCN(S(=O)(=O)c2ccc3c(c2)N(C)C(=O)CC(=O)N3C)CC1`, for which the Potency result is “inactive”. For `COc1ccc(-c2csc(C(O)c3cccc(Cl)c3)n2)cn1` (stereo unspecified), the Potency is 16.4 µM (active). On to `CN(C(=N)N)c1ccc(/C=C2\C=Cc3ccccc32)cc1`, for which the Potency was 5.01 µM (active). Turning to `CC(=O)Nc1ccc(NC(=O)CSc2nnc(C3CC3)n2-c2ccccc2)cc1`, the Potency result is “inactive”.

Take `COc1ccc(Cl)cc1-n1c(=S)sc2c(=O)n(-c3ccc(F)cc3)c(SCC(=O)O)nc21`: the Potency result is “inactive”. With `NS(=O)(=O)c1ccc(NC(=S)N2CCCC2)cc1`, the Potency entry was “inactive”. The same measure, in the same setting: under `COc1cc(/C=C/C(=O)O)cc(S(=O)(=O)Nc2ccccc2SC)c1OC` stands “inactive”; under `COC(=O)C1=C(C)N=C2SC(C)C(=O)N2C1/C=C/c1ccccc1` (stereo unspecified), “inactive”; under `CC(C)n1c(SCC(=O)Nc2ccccc2N2CCCCC2)nc2c1c(=O)n(C)c(=O)n2C`, 29.1 µM (active).

With `C=CCn1c(CNS(=O)(=O)c2ccc(Br)cc2)nnc1SC`, the Potency result was “inactive”. Regarding `CCOC(=O)c1cccc(NC(=O)CN2C(=O)C3CC=CCC3C2=O)c1` (stereo unspecified), the Potency result was “inactive”.

Consider `Cc1ccc(C(=O)Nc2ccc(NC(=O)c3cccs3)cc2)c(C)c1`, for which the Potency result was “inactive”. On to `CCCc1c(C)nc2c(Br)cccc2c1Cl`, for which the Potency entry was “inactive”.

Turning to `O=C(NC(=S)Nc1ccc(Br)cc1F)C1CCCCC1`, the Potency result was “inactive”. Take `CCCCC/C=C\CC1OC1CCCCCCCC(=O)O` (stereo unspecified): the activity change, negative = growth inhibition was 0.0245% [at 0.628 µM]. In the case of `CC1CCCN(c2csc3ccc(F)cc3c2=O)C1` (stereo unspecified), the Potency entry was “inactive”.

With `CC(=O)c1ccc(S(=O)(=O)NCc2nnnn2-c2ccccc2)cc1`, the Potency entry was “inactive”. Regarding `Cn1c(C(=O)O)ccc1S(=O)(=O)N(Cc1ccccc1)Cc1ccccc1`, the Potency result was “inactive”. Turning to `COc1ccc(C2=NOC(COC(=O)c3ccc4ccccc4n3)C2)cc1` (stereo unspecified), the Potency entry was “inactive”. In the case of `Cc1cc(NC(=O)CSc2nc(=O)cc(N)n2-c2ccc(F)cc2)no1`, the Potency entry is “inactive”. On to `C[C@H](CO)N1C[C@H](C)[C@@H](CN(C)S(=O)(=O)c2ccc(Oc3ccccc3)cc2)OCc2cn(nn2)CCCC1=O`, for which the Potency entry is “inactive”. For the compound `CC(C)[C@H](NC(=O)OCc1ccccc1)C(=O)OCc1ccccc1`, the Potency entry is “inactive”. With `CCc1nc2cc(C(=O)NCC3CCS(=O)(=O)C3)cc(NC(=O)c3ccccc3OC)c2n1C` (stereo unspecified), the activity change, negative = growth inhibition is 6.63% [at 9.04 µM]. In the case of `C[C@@H]1CN([C@@H](C)CO)C(=O)c2cc(NC(=O)C3CC3)ccc2O[C@H]1CN(C)C`, the Potency result was “inactive”. With `Fc1cccc(-n2ncc3c2ncn2nc(-c4ccccc4Cl)nc32)c1`, the Potency result is “inactive”.

Take `CCS(=O)(=O)N1Cc2ccccc2CC1C(=O)Nc1ccc(OC)cc1OC` (stereo unspecified): the Potency entry was “inactive”. As to `Cc1ccccc1CSCCNC(=O)C1CCN(S(=O)(=O)Cc2ccccc2)CC1`, the Potency result was “inactive”. As to `CN1/C(=C\C(=O)c2cccnc2Cl)C(C)(C)c2ccccc21`, the Potency was 20.6 µM (active). Take `O=C(NC1CCCC1)C(c1ccco1)N(C(=O)c1ccco1)c1ccc(F)cc1` (stereo unspecified): the Potency result is “inactive”. Consider `O=C(COC(=O)CCOc1ccccc1)Nc1cc(S(=O)(=O)N2CCCCC2)ccc1Cl`, for which the Potency result is “inactive”. With `CC(Sc1nc2cc(Cl)ccc2s1)C(=O)Nc1ccc2c(c1)OCO2` (stereo unspecified), the Potency result was “inactive”. Still for that read-out and setting: under `O=C(CC1C(=O)NCCN1Cc1ccc(-c2ccccc2)cc1)NCC1CCOCC1` (stereo unspecified) stands “inactive”; under `O=C(/C=C/c1ccccc1)Oc1coc(CSc2ncccn2)cc1=O`, “inactive”; under `CN(C)C(=O)c1cccc(-c2cnc3c(NC=O)cc(-c4ccc(C(=O)N5CCOCC5)cc4)cn23)c1`, 29.1 µM (active). Take `Cc1noc(C)c1NC(=O)Nc1ccc2c(c1)C(=O)N([C@H](C)CO)C[C@H](C)[C@@H](CN(C)S(=O)(=O)c1cn(C)cn1)O2`: the Potency entry was “inactive”. For `C=CCN1CCN(C(=O)CCCc2ccccc2)CC1`, the Potency result is “inactive”. With `Nc1nc(SCc2ccc([N+](=O)[O-])cc2)c2ncn(C3OC(CO)C(O)C3O)c2n1` (stereo unspecified), the Potency entry was “inactive”. On the same count and under the same terms, then `CN(Cc1ccccc1)C(=O)c1cc2c(=O)n(C)c3ccccc3c2s1`, with “inactive”. Take `CN(C)c1ccc(-c2nnc(-c3cccnc3)o2)cc1`: the Potency entry is “inactive”.

The values are drawn from PubChem BioAssay AID686979 (National Center for Advancing Translational Sciences (NCATS), 2013).
